# This is a sample that favours compounds with a hit; in the whole collection about 4.2% have one here.
# RecA splice inh – Mtb RecA intein splicing inhibition; inhibition, % (no concentration beside the values); cell-free RecA intein splicing, fluorescence; P9WHJ3; 290,000 compounds, 0.75% hits; in the data active means inhibition above about 30%;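 further: 0% = vehicle wells and 100% = reference inhibitor control wells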
# CCHF vOTU inh – CCHFV vOTU protease inhibition | Pep-AMC fluorescence | inhibition, % at 11.5 µM | 370,000 compounds, 0.55% hits | AID 651958; further: 0% = vehicle wells with enzyme and 100% = no enzyme wells
# GDH-TPI inh – counter-screen for M. tuberculosis FBA inhibitors: GDH-TPI coupled enzymes; GDH-TPI coupled enzyme counterscreen, NADH absorbance; inhibition, % at 4.8 µM; 360,000 compounds, 1.2% hits;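 further: 0% = DMSO wells and 100% = wells lacking the enzyme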
# Mtb FBA inh – Mtb fructose-bisphosphate aldolase inhibition. P9WQA3. purified M. tuberculosis FBA, fluorescence read-out. inhibition, % at 1 µM. 360,000 compounds, 2.3% hits. AID 588726; in the data active means inhibition above about 27%;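 further: 0% = vehicle and 100% = reference inhibitor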
# Target sequence (P9WQA3 whole entry, looked up): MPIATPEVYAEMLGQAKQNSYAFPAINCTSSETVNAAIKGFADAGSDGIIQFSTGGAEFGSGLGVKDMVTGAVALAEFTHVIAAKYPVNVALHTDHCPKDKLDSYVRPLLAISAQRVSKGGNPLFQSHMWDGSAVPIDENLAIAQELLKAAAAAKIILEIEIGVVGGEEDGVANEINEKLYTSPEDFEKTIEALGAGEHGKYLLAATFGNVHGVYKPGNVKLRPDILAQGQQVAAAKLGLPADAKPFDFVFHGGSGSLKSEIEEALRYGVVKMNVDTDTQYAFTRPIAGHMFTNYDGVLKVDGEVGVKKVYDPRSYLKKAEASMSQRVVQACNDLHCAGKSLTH
# Numbers without * were called inactive; · = no result given; + = active, no number. Unless noted, no stated cut-off is given here; in the data, active means inhibition above about 30%; inactive means the rest.
SMILES,RecA splice inh,CCHF vOTU inh,GDH-TPI inh,Mtb FBA inh
COc1ccc([C@H]2CC(=O)C=C(c3ccc(Oc4ccccc4)cc3)C2)cc1OC,·,14,9,-3
O=C(C1CCC1)N1CCc2cc(S(=O)(=O)N3CCCC3)ccc21,·,-6,·,·
Oc1ccc(/C=N/Nc2ncnc3nc[nH]c23)cc1,-5,9,74*,-1
O=C(NCC(F)(F)F)c1csc([C@@H]2O[C@H](CO)[C@H](O)[C@H](O)[C@H]2O)n1,·,0,18,0
COc1cc2c(cc1OC)-c1cc(N3CCc4ccccc43)nc(=O)n1CC2,-4,-19,43*,19
CCN(CC)CCCNc1ccc(-c2nnc(-c3ccc(OCC(C)C)cc3)o2)cn1,2,-195,24,+
CC(=O)Nc1ccc(NC2=C(Cl)C(=O)c3ccccc3C2=O)cc1,7,2,·,·
CC(C(=O)Nc1ccc(Cl)cc1)N(C)Cc1cccs1 (centres undefined),3,9,-1,2
CC1(C(=O)NS(=O)(=O)C2CC2)CCN(C(=O)c2ccc3ccccc3n2)C1 (centres undefined),·,-4,3,-2
Oc1ccc(/C=N\Nc2nncc(-c3ccccc3)n2)cc1,-13,9,40*,-2
CCOc1cc(/C=N/NC(=O)C(=O)N/N=C/c2ccc(O)c(OCC)c2)ccc1O,-8,5,51*,-3
COc1ccc(Nc2cc3n(c(=O)n2)CCc2cc(OC)c(OC)cc2-3)c(C)c1,-1,1,33*,2
Cn1c(=O)c2cc(NCc3ccccc3)nnc2n(C)c1=O,9,96*,8,1
CN(C)c1ccc(-c2ccc3c(=O)c4ccccc4n(C)c3c2)cn1,-14,-14,15,11
Cc1ccc(NC(=O)C(=O)NCc2ccc(/C=N/NC(=O)c3c(C)nc4ccccn34)o2)cc1,3,-10,42*,-2
CCN(CC)CCNc1c2c(c(C#N)c3nc4ccccc4n13)CCCC2,-81,-9,10,11
Cc1ccc(NCC(=O)N=Nc2c(O)[nH]c3ccc([N+](=O)[O-])cc23)cc1,-1,22,·,·

# Source: PubChem BioAssay
